Inconclusive results are not listed. The source made the active and inactive calls. Unless noted, no rule for the calls is given here.

Test [1] can be described thus: qHTS profiling of the MIPE4 collection as inhibitors of Plasmodium falciparum (3D7) proliferation (AID 743344). As to conditions: P. falciparum 3D7 in erythrocytes, SYBR Green DNA fluorescence, 72 h; at 28.5 µM unless noted. In a few lines:
(§1)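 Erythrocytes infected with P. falciparum (0.3% parasitemia, 2.5% hematocrit) incubated with compounds 72 h at 37 C, 5% CO2. Lysis with saponin/Triton buffer containing SYBR Green I, overnight at room temperature in the dark; DNA fluorescence (485/535 nm) normalised to 0.29 uM artemisinin and DMSO.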
For orientation: In qHTS, concentration-response curves come from the screen itself.

Test [2] can be described thus: qHTS profiling of the MIPE4 collection as inhibitors of Plasmodium falciparum (DD2) proliferation (AID 743345). As to conditions: P. falciparum Dd2 in erythrocytes, SYBR Green DNA, 72 h; at 28.5 µM unless noted. In a few lines:
as §1

The nature of test [3]: qHTS profiling of the MIPE4 collection as inhibitors of Plasmodium falciparum (DD2) proliferation (Rep 2) (AID 743346). The following applies: P. falciparum Dd2 in erythrocytes, SYBR Green DNA, 72 h; at 28.5 µM unless noted. In a few lines:
as §1

Test [4] is described as follows: qHTS profiling of the MIPE4 collection as inhibitors of Plasmodium falciparum (HB3) proliferation (AID 743347).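 Also: plate controls were DMSO vehicle wells for no effect and artemisinin wells for full effect.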 As to conditions: P. falciparum HB3 in erythrocytes, SYBR Green DNA, 72 h; at 28.5 µM unless noted. In outline:
as §1

Test [5] in a line: High-throughput drug toxicity screening in the BPDCN cell line Gen2.2 (AID 1224824). The following applies: Gen2.2 BPDCN cells; at 45.8 µM (top of the series) unless noted. In outline:
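Seed 500 exponentially growing Gen2.2 cells/well; add compounds by pin tool; incubate 48 h, 37 °C, 5% CO2; add CellTiter-Glo, 15 min RT; read luminescence. % activity vs DMSO (100%) and bortezomib (0%).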

The nature of test [6]: High-throughput drug toxicity screening in the BPDCN cell line Cal-1 (AID 1224825). As to conditions: Cal-1 BPDCN cell viability, qHTS; at 45.8 µM (top of the series) unless noted. In a few lines: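 Exponentially growing Cal-1 cells, 500 per well in phenol red-free RPMI with 10% FBS, were exposed to compounds for 48 h at 37 °C, 5% CO2. Viability was read by CellTiter-Glo luminescence and normalised to DMSO (100%) and 9.2 uM bortezomib (0%).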

Test [7] is described as follows: qHTS assay for measurement of the activity of small molecule inhibitors on Zika virus induced Caspase-3 activity in human iPSC derived neural progenitor cells (hNPCs) (AID 1224857; active = well fitted curve in the direction sought with a large enough effect; an effect the other way counts as inactive or inconclusive; also: % of control where 0% means no effect; nearly all actives have a fitted effect of over 65% in size). In a few lines:
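Percent inhibition of virus-induced caspase-3/7 luminescence (Caspase-Glo), scaled between uninfected cells and Zika-infected cells. hNPCs received compound 1 hr before ZIKV at 2 FFU/cell, with 6 hours infection at 37 C.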

The nature of test [8]: qHTS assay for measurement of the activity of small molecule inhibitors on Zika virus induced Caspase-3 activity in human astrocytoma cells (AID 1224859; active = well fitted curve in the direction sought with a large enough effect; an effect the other way counts as inactive or inconclusive;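 also: plate controls were ZIKV-infected untreated cells for no effect and uninfected cells for full effect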). In a few lines:
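Luminescent caspase-3/7 read-out (30 min reagent, room temperature) in human SNB-19 cells infected 6 h with ZIKV (2 FFU/cell) after 1 h compound pre-incubation; Data were normalised to uninfected and infected wells.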

Test [9] is described as follows: qHTS Screen of the MIPE 4.0 Collection Against Ewings Sarcoma (EW8) (AID 1259255; active = well fitted curve in the direction sought with a large enough effect; an effect the other way counts as inactive or inconclusive; also: nearly all actives have a fitted effect of over 35% in size; also: potency is read from the fitted curve at half-maximal effect;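 as to viability: 100% = DMSO-treated cells and 0% = medium-only wells without cells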). In outline: (§2)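 Compound titrations go onto adherent log-phase cells 4 h after seeding, incubate 48 h at 37C, then CellTiter-Glo luminescence reports viability relative to DMSO and cell-free controls.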
Test [10] can be described thus: qHTS Screen of the MIPE 4.0 Collection Against Ewings Sarcoma (TC32) (AID 1259256; active = well fitted curve in the direction sought with a large enough effect; an effect the other way counts as inactive or inconclusive; also: potency is read from the fitted curve at half-maximal effect; nearly all actives have a fitted effect of over 45% in size). In a few lines: as §2
The nature of test [11]: qHTS profiling for inhibitors of Plasmodium falciparum (3D7) proliferation (AID 743322).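 Also: infected erythrocytes exposed to compound for 72 h before lysis; 100% = DMSO vehicle wells and 0% = 0.29 µM artemisinin.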 The following applies: P. falciparum 3D7 proliferation; at 28.7 µM (top of the series). In outline: as §1
The nature of test [12]: qHTS profiling for inhibitors of Plasmodium falciparum (DD2) proliferation (AID 743323). As to conditions: lower = more inhibition; at 28.7 µM (top of the series). In a few lines: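 Parasite proliferation measured via DNA-dye fluorescence, as uninfected erythrocytes lack DNA. Cultures at 0.3% parasitemia and 2.5% hematocrit incubated 72 h with compound; signal scaled between vehicle and 0.29 uM artemisinin wells.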

A short description of test [13]: qHTS profiling for inhibitors of Plasmodium falciparum (HB3) proliferation (AID 743324; active = well fitted curve in the direction sought with a large enough effect; an effect the other way counts as inactive or inconclusive;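 also: 100% = DMSO vehicle wells and 0% = artemisinin-treated control wells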). The following applies: Plasmodium falciparum HB3 blood-stage proliferation; at 28.7 µM (top of the series). In a few lines: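 P. falciparum HB3 grown in erythrocytes (0.3% parasitemia, 2.5% hematocrit final) with compound for 72 h at 37 C, 5% CO2. Parasite DNA detected by SYBR Green after saponin/triton lysis overnight; normalized to 0.29 uM artemisinin and DMSO.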

Test [14] can be described thus: Identifying Small Molecule Inhibitors of Pancreatic Cancer Stem Cells (A2780, Spheroid) (AID 1259357; active = well fitted curve in the direction sought with a large enough effect; an effect the other way counts as inactive or inconclusive;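 also: potency is read from the fitted curve at half-maximal effect; compound exposure lasted 48 h before the ATP luminescence read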). The following applies: Potency: A2780 spheroid viability. In a few lines:
(§3)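 Monolayer and spheroid cultures are compared. Spheroids form over 14 days in stem cell medium on hydrogel-coated low-attachment plates, then are exposed to compound for 48 h before CellTiter-Glo luminescence.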

Test [15] in a line: Identifying Small Molecule Inhibitors of Pancreatic Cancer Stem Cells (Panc1, Spheroid) (AID 1259359; active = well fitted curve in the direction sought with a large enough effect; an effect the other way counts as inactive or inconclusive;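 also: potency is read from the fitted curve at half-maximal effect; compound exposure lasted 48 h before reading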). The following applies: Panc1 spheroid cancer stem cell viability. In a few lines:
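Viability is scored by CellTiter-Glo luminescence 48 h after dosing, expressed as percent activity against vehicle and no-cell references. Spheroid formats rely on cells cultured 14 days in stem cell media beforehand.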

Test [16] is described as follows: Identifying Small Molecule Inhibitors of Pancreatic Cancer Stem Cells (SN12C, Spheroid) (AID 1259360; active = well fitted curve in the direction sought with a large enough effect; an effect the other way counts as inactive or inconclusive;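 also: 100% = DMSO-treated cells and 0% = wells without cells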). The following applies: Potency: SN12C spheroid viability. In outline: as §3

As for `CC(C)n1nc(-c2ccc3oc(N)nc3c2)c2c(N)ncnc21`, in test [1], the parasite growth, % of DMSO control amounted to 5.01%. Also, in [2], the parasite growth remaining, % of DMSO control (lower = more inhibition) was 9.14%. In test [3], the parasite growth, % of control (lower = inhibition) stood at 6.88%. Besides, in test [4], the growth, % of control stood at 4.46%. In addition, the cell viability, % of control (lower = more cytotoxic) in test [5] is 1.63%. The viability (% of control) in test [6] came out at 8.31%. For the same molecule, the Potency result in [7] and in test [8] was “inactive” throughout.
The molecule `CN(C)CCC=C1c2ccccc2COc2ccc(CC(=O)O)cc21` gave a parasite growth, % of DMSO control in [1] of 91.3%. Also, the parasite growth remaining, % of DMSO control (lower = more inhibition) in [2] was determined as 91.8%. The parasite growth, % of control (lower = inhibition) in test [3] was determined as 121%. This molecule also showed a growth, % of control in [4] of 99.1%. Moreover, the cell viability, % of control (lower = more cytotoxic) in [5] came to 162%. For the same molecule, in test [6], the viability (% of control) was 98%. For the same molecule, the Potency entry in test [7], in test [8] and in test [9] was “inactive” in each case.
The molecule `CCC(=O)NC[C@H](Cc1ccc(OCCc2nc(-c3ccccc3)oc2C)cc1)NC(C)=CC(=O)c1ccc(C(F)(F)F)cc1` came in with a parasite growth, % of DMSO control in test [1] of 6.82%. The parasite growth remaining, % of DMSO control (lower = more inhibition) in test [2] was found to be 7.84%. The same molecule gave a growth, % of control in [4] of 9.04%. Also, the cell viability, % of control (lower = more cytotoxic) in test [5] amounted to 96.4%. The viability (% of control) in test [6] was determined as 5.56%. Also, the Potency entry in test [7] and in test [8] was “inactive” throughout.
`Cc1cccc(Nc2nc(-c3ccncc3)cs2)c1` yielded a parasite growth, % of DMSO control in [1] of 29.1%. In [2], the parasite growth remaining, % of DMSO control (lower = more inhibition) was found to be 71%. The same molecule registered a growth, % of control in [4] of 17.7%. Besides, the cell viability, % of control (lower = more cytotoxic) in test [5] worked out at 75.6%. Further, the viability (% of control) in [6] is 82.9%. Besides, the Potency result in test [7] and in test [8] was “inactive” each time.
Turning to `CC1(C)CCC[C@@]2(C)[C@@H]1CC[C@@]1(C)OC(=O)C[C@H]21`, the parasite growth, % of DMSO control in test [1] is 81.6%. Further, in [2], the parasite growth remaining, % of DMSO control (lower = more inhibition) was 136%. In addition, in test [3], the parasite growth, % of control (lower = inhibition) turned out to be 56.5%. Moreover, the cell viability, % of control (lower = more cytotoxic) in test [5] is 95%. Also, the viability (% of control) in [6] worked out at 102%. For the same molecule, the Potency entry in test [7] and in test [8] was “inactive” each time.
In test [1], `COc1ccc2cc(-c3nc(-c4ccc(S(C)=O)cc4)[nH]c3-c3ccncc3)ccc2c1` (configuration not stated) returned a parasite growth, % of DMSO control of 6.21%. Besides, the parasite growth remaining, % of DMSO control (lower = more inhibition) in [2] is 9.3%. In addition, the growth, % of control in test [4] stood at 3.67%. Also, in [5], the cell viability, % of control (lower = more cytotoxic) is 470%. Moreover, in [6], the viability (% of control) came out at 65.1%. Further, the Potency result in [7] and in test [8] was “inactive” in each case. The Potency in [10] is 20.9 µM (active).
In [1], `Cc1c[nH]c(C=C2C(=O)Nc3ccccc32)c1CCC(=O)O` came in with a parasite growth, % of DMSO control of 24.1%. In addition, in [2], the parasite growth remaining, % of DMSO control (lower = more inhibition) was 38.5%. The molecule further yielded a growth, % of control in test [4] of 37.7%. The cell viability, % of control (lower = more cytotoxic) in [5] stood at 45%. For the same molecule, the viability (% of control) in [6] was determined as 55.9%. Further, the Potency entry in test [7] and in test [8] was “inactive” throughout.
Take `COc1ncc(-c2ccc3nccc(-c4ccnnc4)c3c2)cc1NS(=O)(=O)c1ccc(F)cc1F`: the remaining parasite growth % (stronger effect = lower value) in [11] was -1.12%. For the same molecule, the activity, percent of control in test [12] is -0.177%. For the same molecule, the remaining proliferation (% of control), lower = more inhibition in test [13] is -1.02%. This molecule came in with a parasite growth, % of DMSO control in test [1] of 4.65%. For the same molecule, the parasite growth remaining, % of DMSO control (lower = more inhibition) in [2] stood at 7.55%. For the same molecule, in test [3], the parasite growth, % of control (lower = inhibition) came to 6.02%. Moreover, the cell viability, % of control (lower = more cytotoxic) in [5] was found to be 3.44%. Besides, the viability (% of control) in test [6] came to 3.33%. Besides, the Potency result in test [7] and in [8] was “inactive” in each case. Also, the Potency in test [14] was 0.132 µM (active); in test [15] it was 0.0074 µM (active).
For the molecule `COc1cc(N2CCC(N3CCN(C)CC3)CC2)ccc1Nc1ncnc(Nc2ccccc2S(=O)(=O)C(C)C)n1`, the parasite growth, % of DMSO control in test [1] was 8.76%. Besides, the parasite growth remaining, % of DMSO control (lower = more inhibition) in test [2] turned out to be 8.1%. For the same molecule, in test [3], the parasite growth, % of control (lower = inhibition) was 8.07%. In addition, in [4], the growth, % of control was found to be 4.08%. Also, the cell viability, % of control (lower = more cytotoxic) in [5] worked out at 2%. For the same molecule, the viability (% of control) in test [6] was found to be 6.26%. Moreover, the Potency result in test [7] and in test [8] was “inactive” throughout. Further, the Potency in test [9] was 20.9 µM (active).
Regarding `CC(C)(C(=O)NCC(F)(F)C(F)(F)F)C(=O)N[C@@H]1C(=O)Nc2ccccc2-c2ccccc21`, the remaining parasite growth % (stronger effect = lower value) in test [11] turned out to be 5.09%. Also, the activity, percent of control in test [12] was 4.91%. In addition, the remaining proliferation (% of control), lower = more inhibition in test [13] is -0.0337%. For the same molecule, the parasite growth, % of DMSO control in test [1] was 8.18%. Moreover, the parasite growth remaining, % of DMSO control (lower = more inhibition) in [2] amounted to 9.25%. Further, the parasite growth, % of control (lower = inhibition) in [3] was 11.3%. Moreover, the growth, % of control in test [4] stood at 10.3%. Also, the cell viability, % of control (lower = more cytotoxic) in test [5] is 71.1%. Moreover, the viability (% of control) in test [6] stood at 5.17%. Further, the Potency result in [7], in test [8] and in test [16] was “inactive” each time. Besides, in test [15], the Potency was 0.0015 µM (active).
